High-throughput results deposited in PubChem BioAssay by several laboratories.
In the library only some 4% were active in any assay of this set; here they are far more common.
Mtb betalactam: beta-lactam sensitization of Mtb H37Rv. M. tuberculosis H37Rv growth with meropenem, percent inhibition. inhibition, % at 25 µM. actives 0.27% (n = 330,000); call rule not given here;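 note: growth measured after seven days incubation then overnight dye step; 0% = bacteria only wells and 100% = bacteria with antibiotic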
UGM FP inh: Mtb UDP-galactopyranose mutase inhibition. purified UGM, fluorescence polarization probe displacement. inhibition, % at 10 µM. actives 0.06% (n = 320,000). AID 504406; in the data active = inhibition above about 10%, passing the limit was not always enough
RecA splice inh: Mtb RecA intein splicing inhibition | cell-free RecA intein splicing, fluorescence | inhibition, % (no concentration beside the values) | actives 0.75% (n = 290,000); in the data active = inhibition above about 30%;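 note: 0% = vehicle wells and 100% = reference inhibitor control wells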
Rv3671c inh: Rv3671c (M. tuberculosis) protease inhibition | P9WHR9 | inhibition, % at 5.96 µM | actives 0.048% (n = 320,000); in the data active = inhibition above about 38%;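 note: extracellular domain of Rv3671c used as enzyme; 0% = enzyme with DMSO and 100% = no enzyme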
Target sequence (P9WHR9 whole entry, looked up, the tested form may be a part): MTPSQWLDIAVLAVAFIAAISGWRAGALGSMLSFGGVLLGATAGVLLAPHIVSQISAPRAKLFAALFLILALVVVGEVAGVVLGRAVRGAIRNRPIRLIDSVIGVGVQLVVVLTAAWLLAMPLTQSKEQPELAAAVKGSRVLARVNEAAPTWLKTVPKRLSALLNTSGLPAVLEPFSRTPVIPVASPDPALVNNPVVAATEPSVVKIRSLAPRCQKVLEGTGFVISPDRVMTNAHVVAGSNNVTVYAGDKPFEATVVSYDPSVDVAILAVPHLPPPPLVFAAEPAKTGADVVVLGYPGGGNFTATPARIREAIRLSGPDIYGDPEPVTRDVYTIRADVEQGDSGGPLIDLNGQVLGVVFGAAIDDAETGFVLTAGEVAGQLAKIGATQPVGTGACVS
GDH-TPI counter: GDH-TPI coupled enzyme inhibition counter-screen; GDH-TPI coupled enzyme counterscreen, NADH absorbance; inhibition, % at 4.8 µM; actives 1.2% (n = 360,000); AID 588335; in the data active = inhibition above about 30%;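 note: 0% = DMSO wells and 100% = wells lacking the enzyme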
Mtb FBA inh: inhibitors of M. tuberculosis fructose-bisphosphate aldolase; P9WQA3; purified M. tuberculosis FBA, fluorescence read-out; inhibition, % at 1 µM; actives 2.3% (n = 360,000); in the data active = inhibition above about 27%;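 note: 0% = vehicle and 100% = reference inhibitor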
* hit, by the source's call; · = not tested or not shown; + = active, no number.

SMILES | Mtb betalactam | UGM FP inh | RecA splice inh | Rv3671c inh | GDH-TPI counter | Mtb FBA inh
COc1cc2ccc(C(C)=NNC(N)=S)cc2cc1OC | · | · | · | · | 42* | -1
Fc1ccc(-c2ccc3c(c2)C2CC3CCN2Cc2ccc3c(c2)OCO3)cc1 (stereo unspecified) | · | · | · | · | -8 | 6
Cc1cc(C)c(CNC(=O)c2cc(C3CC3)nc3c2cnn3C(C)C)c(=O)[nH]1 | -1 | 1 | · | 0 | 8 | 7
CC(O)CNc1cc(N)c([N+](=O)[O-])cc1[N+](=O)[O-] (stereo unspecified) | 6 | -4 | 0 | -4 | 43* | -5
O=C(CSc1nnc(NC(=O)c2ccco2)s1)NC1CCCC1 | 5 | 0 | -1 | -7 | 40* | -3
OC[C@@H]1[C@@H](c2ccccc2)C(c2ccc(F)cc2)=NN1c1ccccc1 | · | · | · | · | 5 | 46*
COc1ccc(NC(=O)/C=C/c2cc(OC)c(OC)c(OC)c2)cn1 | -7 | 2 | -2 | -5 | 4 | 4
O=C(O)c1ccccc1C(=O)OCCCCOC(=O)c1ccccc1C(=O)O | 9 | 11* | 0 | 2 | -1 | -1
C=CC(=O)Nc1cccc(N(C)c2ccnc(Nc3ccc(N4CCN(C)CC4)cc3)n2)c1 | · | · | · | · | 4 | 3
O=C(Nc1nc2ccccc2s1)c1cc(-c2ccco2)nc2ccccc12 | 7 | 1 | 1 | -20 | 17 | 6
CCOC(=O)COc1ccc(C2CC(C)=NN2c2ccccc2)cc1 (stereo unspecified) | 99 | 3 | 4 | -2 | 1 | 12
COc1ccc(C2=NC(=O)NC2c2ccc(OC)cc2)cc1 (stereo unspecified) | 6 | -3 | -1 | 3 | -14 | 13
COc1ccc(/C=C/C(=O)c2c(O)ccc3c(C)cc(=O)oc23)cc1 | 75 | -2 | 2 | -1 | 38* | -2
Cc1c(CC(=O)O)c(=O)oc2cc3occ(-c4ccc(F)cc4)c3cc12 | 1 | -4 | -1 | 2 | 10 | 4
CN(C)/C=C1\N=C(c2cccnc2Oc2ccc(Cl)cc2)OC1=O | 1 | -3 | -4 | -1 | 32* | 1
CCC(c1nnnn1CC1CCCO1)N(CCCO)Cc1cc2cccc(C)c2[nH]c1=O (stereo unspecified) | -5 | 2 | -1 | -7 | 4 | 13
CNC(=O)OCc1nc(SC2CCCCO2)n(C)c1COC(=O)NC (stereo unspecified) | · | · | · | · | · | 0
COc1ccccc1Oc1cc(C#N)c(C#N)cc1-n1nnc2ccccc21 | 11 | -1 | 42* | 4 | 4 | -3
Nc1ccc(-c2nc3ccc(N)cc3[nH]2)cc1 | 9 | 2 | -14 | 7 | 18 | +
O=C(Cc1ccccc1)Nc1ccc2oc(-c3cccnc3)nc2c1 | 37 | -1 | 2 | -3 | 4 | 112*
C#CCN(C(=O)c1ccc(OC)c(OC2CCN(C(C)C)CC2)c1)C1CCCCC1 | -1 | -1 | 0 | · | -6 | 0
CC(=O)Nc1ccc(-c2ccnc3c2CC(C(=O)Nc2cccc(C(C)=O)c2)O3)cc1 (stereo unspecified) | · | · | · | · | 5 | 8
COc1cc(/C=N\N=C2/SC(CC(=O)O)C(=O)N2c2ccc(O)cc2)ccc1O (stereo unspecified) | -6 | 3 | · | -6 | 32* | 1
O=C(Oc1cncc(Cl)c1)c1sccc1Cl | 3 | 3 | 9 | 1 | 9 | -3
COc1cc(C2Nc3ccc4ccccc4c3C3=C2C(=O)CC(C)(C)C3)ccc1OC(C)C(=O)O (stereo unspecified) | 2 | -2 | -160 | 6 | 4 | 183*
Cc1ccc(OCCSc2nc3ccccc3n2CC(=O)O)c(C(C)C)c1 | 1 | 2 | 5 | -1 | -11 | 4
N#C/C(=C/c1cccs1)c1ccccn1 | 1 | 1 | 4 | 0 | 33* | -2
CCn1c2ccccc2c2cc(N)ccc21 | 72 | -1 | 4 | 6 | 1 | 6
